Where a name gives a salt, the structure may show the parent alone.
How the values were obtained:
HCC1937 = assay: relative cell viability, compound alone, vs DMSO (fraction of DMSO control); higher = less growth inhibition; settings: 72 h
MDA-MB-231 = assay: as above; settings: 72 h
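Also: viability read out with the CCK-8 kit in 96-well plates, screening a set of 303 compounds acting on lipid metabolism targets.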

SMILES	relative cell viability (HCC1937)	relative cell viability (MDA-MB-231)
O=C(O)Cc1cccc(OCCCN(Cc2cccc(C(F)(F)F)c2Cl)CC(c2ccccc2)c2ccccc2)c1	0.78	1.11
Cc1nc2ccc(C(=O)N3CCC4(CC3)CC(=O)c3c(cnn3C(C)C)C4)cc2[nH]1	0.71	0.859
Cc1cc(SCc2sc(-c3ccc(C(F)(F)F)cc3)nc2C)ccc1OCC(=O)O	0.916	0.857
COc1cc(N2CCN(C)CC2)ccc1Nc1ncc2c(n1)N(C)c1ccccc1C(=O)N2	0.666	0.655
O=C(c1c2ccccc2cc2ccccc12)N1CCC(N2CCC[C@@H](C(=O)N3CCOCC3)C2)CC1	0.763	0.836
N#Cc1ccc(Oc2cccc(NC(=O)Nc3ccc(Cl)c(C(F)(F)F)c3)c2)cc1	0.1	0.276
CCC(CC)CC1(C(=O)Nc2ccccc2SC(=O)C(C)C)CCCCC1 [Dalcetrapib]	1.35	1.06
C=C[C@H]1CN2CC[C@H]1C[C@@H]2[C@@H](O)c1ccnc2ccc(OC)cc12 [Quinidine sulfate]	0.803	1.02
Nc1ncnc2c1ncn2C1OC(COP(=O)(O)O)C(O)C1O (configuration not stated) [Adenosine 5'-monophosphate monohydrate]	1.09	1.03
CCCCCC=CC(=O)CCc1ccc(O)c(OC)c1 [6-Shogaol]	0.937	0.978
O=C(NC1CCN(CCCCC2(C(=O)NCC(F)(F)F)c3ccccc3-c3ccccc32)CC1)c1ccccc1-c1ccc(C(F)(F)F)cc1 [Lomitapide]	0.293	0.695
COP(=O)(OC)OC(c1ccc(Cl)cc1)P(=O)(OC)OC (configuration not stated) [Mifobate]	1.18	1.2
CC1CC(OC(=O)C(O)c2ccccc2)CC(C)(C)C1 (configuration not stated) [Cyclandelate]	1.21	0.825
CC(C)OC(=O)CCC/C=C\C[C@@H]1[C@@H](CC[C@@H](O)CCc2ccccc2)[C@H](O)C[C@@H]1O [Latanoprost]	1.43	0.88
C[C@@H](Nc1nc(N[C@H](C)C(F)(F)F)nc(-c2cccc(Cl)n2)n1)C(F)(F)F [Vorasidenib]	0.708	0.914
CC[C@H](C)C(=O)O[C@H]1C[C@@H](C)C=C2C=C[C@H](C)[C@H](CC[C@@H]3C[C@@H](O)CC(=O)O3)[C@H]21 [Lovastatin]	1.13	0.657
CN(C)C(=N)NC(=N)N [Metformin]	0.646	0.93
O=c1c(O[C@@H]2O[C@H](CO)[C@@H](O)[C@H](O)[C@H]2O)c(-c2ccc(O)cc2)oc2cc(O)cc(O)c12 [Astragalin]	0.937	0.984

SMILES	relative cell viability (HCC1937)	relative cell viability (MDA-MB-231)
CCCc1c(-c2ccccc2)[nH]n(-c2ccccn2)c1=O [APX-115 free base]	0.838	0.835
COc1ccc(-c2cc(=O)c3c(O)c(OC)c(OC)c(OC)c3o2)cc1OC	0.699	0.82
CC(=O)N1CCN(c2ccc(OCC3COC(Cn4ccnc4)(c4ccc(Cl)cc4Cl)O3)cc2)CC1 (configuration not stated) [Ketoconazole]	1.3	0.897
O=C(/C=C/c1ccc(/C=C/C(=O)Nc2ccc(C3=NCCN3)cc2)cc1)Nc1ccc(C2=NCCN2)cc1	0.772	0.765
O=C(O)/C=C/c1ccc(O)c(O)c1 [Caffeic Acid]	0.72	0.874
O=C1c2cccc(O)c2C(=O)c2c(O)cccc21 [Antrapurol]	0.699	0.808
NC(=O)c1cnccn1 [Pyrazinamide]	0.654	0.841
CC(=O)O[C@H](CC=C(C)C)C1=CC(=O)c2c(O)ccc(O)c2C1=O [Acetyl shikonin]	1.08	1.06
Cc1cc(C)c(S(=O)(=O)N(CCc2cccc(Br)c2)Cc2ccc(-c3cccc(S(C)(=O)=O)c3)cc2)c(C)c1	0.708	0.862
COc1ccc(Nc2ccn(-c3ccccc3)n2)cc1	0.868	1
CC[C@H]1[C@@H](O)[C@@H]2[C@H](CC[C@]3(C)[C@@H]([C@H](C)CCC(=O)O)CC[C@@H]23)[C@@]2(C)CC[C@@H](O)C[C@@H]12 [Obeticholic Acid]	0.901	0.856
O=c1cc(-c2ccc(O)c(-c3c(O)cc(O)c4c(=O)cc(-c5ccc(O)cc5)oc34)c2)oc2cc(O)cc(O)c12 [Amentoflavone]	0.782	0.812
Oc1ccc2c(c1)OCO2 [Sesamol]	0.804	0.831
O=C(O)CCn1c2c(c3ccccc31)C[C@H](NS(=O)(=O)c1ccc(F)cc1)CC2 [Ramatroban]	0.711	0.841
O=C(O)c1ccnc(N2CC(O)(c3ccc(OCc4c(-c5c(Cl)cccc5Cl)noc4C4CC4)cc3Cl)C2)c1 [Cilofexor]	0.661	0.885
CSc1ccc(C(=O)/C=C/c2cc(C)c(OC(C)(C)C(=O)O)c(C)c2)cc1 [Elafibranor]	1.57	1.06
C[C@@H]1O[C@@H](O[C@H]2[C@H](Oc3cc(O)c4c(c3)O[C@H](c3ccc(O)cc3)CC4=O)O[C@H](CO)[C@@H](O)[C@@H]2O)[C@H](O)[C@H](O)[C@H]1O [Naringin]	1.24	0.892
c1ccc([C@H]2CN3CCSC3=N2)cc1 [Levamisole hydrochloride]	0.815	0.887

Source: the supplement of paper PMC9492666
